The values that follow come from PubChem BioAssay (EPA / NIEHS).

A short description of assay [1]: ATG_ISRE_CIS: Attagene CIS-FACTORIAL HepG2 Assay for human Interferon Regulatory Factor 1 (IRF1) binding to an Interferon-Stimulated Response Element (ISRE) (AID 2282948). The note with it: HepG2 ISRE cis-reporter (Attagene), mRNA transcription readout; actives raise or lower the signal. The method, boiled down: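 Endogenous transcription factor activity read as reporter transcript abundance via RT-PCR and capillary electrophoresis. HepG2 cells transiently transfected, 24 h chemical exposure. Gain or loss fitted against DMSO baseline.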

Assay [2] can be described thus: ATG_M_32_CIS: Attagene CIS-FACTORIAL HepG2 Assay for M32 Transcription Factor (Internal Marker) (AID 2282949).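 Note: background control marker of the multiplexed CIS panel rather than a real target.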 The note with it: HepG2 Attagene cis-factorial M32 reporter, mRNA; actives raise or lower the signal. In outline: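 HepG2 transfectants (cis-regulated reporter transcription units) dosed 24 h. Reporter mRNA by RT-PCR plus CE, analysed as gain or loss relative to DMSO.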

Assay [3] in a line: ATG_M_06_CIS: Attagene CIS-FACTORIAL HepG2 Assay for M06 Transcription Factor (Internal Marker) (AID 2282950). The following applies: HepG2 Attagene CIS-FACTORIAL M06 internal marker reporter; actives raise or lower the signal. In outline:
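Cells (HepG2, transiently carrying cis-driven reporter units) receive chemical for 24 h before RNA isolation. Reporter cDNA is PCR-amplified, FAM-labelled by primer extension, HpaI-digested and sized on a capillary analyser.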

Assay [4] addresses Hypoxia-inducible factor 1-alpha (Homo sapiens) (UniProt Q16665). The assay is described as follows: ATG_HIF1a_CIS: Attagene CIS-FACTORIAL HepG2 Assay for human Hypoxia Inducible Factor 1 (HIF1A) (AID 2282951). The following applies: HepG2 Attagene cis-factorial HIF1a reporter transcription; actives raise or lower the signal. In outline:
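After 24 h chemical exposure of reporter-transfected HepG2 cells, reporter cDNA was PCR-amplified, labelled by 6-FAM primer extension (2 min 95 C, 20 s 68 C, 10 min 72 C), HpaI-cut (2 h, 37 C) and analysed by CE.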

Assay [5] addresses Hepatocyte nuclear factor 6 (Homo sapiens) (UniProt Q9UBC0). The assay is described as follows: ATG_HNF6_CIS: Attagene CIS-FACTORIAL HepG2 Assay for human Hepatocyte Nuclear Factor 6 (HNF6) (AID 2282952). The following applies: HepG2 Attagene cis-factorial HNF6 reporter transcription; actives raise or lower the signal. In outline: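 Endogenous transcription factor activity in human HepG2 liver cells was captured through cis-regulated reporter constructs. After 24 h treatment, reporter mRNA was measured by RT-PCR with capillary electrophoresis, and activity was fitted in both directions relative to DMSO.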

Assay [6] addresses Heat shock factor protein 1 (Homo sapiens) (UniProt Q00613). The assay is described as follows: ATG_HSE_CIS: Attagene CIS-FACTORIAL HepG2 Assay for human Heat Shock Transcription Factor 1 (HSE) (AID 2282953). The following applies: HepG2 HSE cis-reporter, Attagene RNA transcription; actives raise or lower the signal. The method, boiled down: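 Liver-derived HepG2 cells carry transiently introduced multiple reporter units governed by cis promoters. Reporter RNA measured 24 h post-dose through reverse transcription, PCR amplification, fluorescent labelling and capillary electrophoresis, normalised to DMSO.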

The nature of assay [7]: ATG_MRE_CIS: Attagene CIS-FACTORIAL HepG2 Assay for human Metal Responsive Element (MRE) (AID 2282954). The note with it: HepG2 MRE cis-reporter transcription, Attagene multiplex; actives raise or lower the signal. In outline:
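Endogenous MRE-dependent transcription read as reporter mRNA in transiently transfected human HepG2 cells at 24 h. RNA reverse-transcribed, PCR-amplified, labelled and resolved by capillary electrophoresis; gain or loss relative to DMSO.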

Assay [8] in a line: ATG_PBREM_CIS: Attagene CIS-FACTORIAL HepG2 Assay for human Phenobarbital-responsive Enhancer Module (PBREM) (AID 2282955). The note with it: HepG2 PBREM cis-reporter, Attagene multiplexed transcription; actives raise or lower the signal. The method, boiled down:
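Measures endogenous factor action on a phenobarbital-responsive enhancer module. HepG2 transiently carrying cis reporters, 24 h treatment, mRNA read-out by RT-PCR plus capillary electrophoresis.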

Structures are written as SMILES. Calls of active or inactive are those of the source. Rule for the calls: active = hit-call score of the fitted dose curve at least 0.9, where 1 is the maximum; inactive = score below 0.9.

Chain of Hepatocyte nuclear factor 6 (Homo sapiens) (Q9UBC0 whole entry, looked up): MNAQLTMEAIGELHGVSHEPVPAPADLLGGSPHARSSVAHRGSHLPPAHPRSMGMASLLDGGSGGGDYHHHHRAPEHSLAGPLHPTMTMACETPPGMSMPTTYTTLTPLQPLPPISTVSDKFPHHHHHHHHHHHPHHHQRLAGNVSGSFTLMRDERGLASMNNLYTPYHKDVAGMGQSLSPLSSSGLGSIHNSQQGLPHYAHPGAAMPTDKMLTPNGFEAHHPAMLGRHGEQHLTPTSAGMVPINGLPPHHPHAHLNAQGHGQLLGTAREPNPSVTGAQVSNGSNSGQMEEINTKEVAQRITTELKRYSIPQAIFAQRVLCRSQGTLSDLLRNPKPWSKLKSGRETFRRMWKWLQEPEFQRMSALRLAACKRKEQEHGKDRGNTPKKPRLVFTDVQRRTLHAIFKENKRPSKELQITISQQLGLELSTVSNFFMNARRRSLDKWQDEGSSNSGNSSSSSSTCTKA
Chain of Heat shock factor protein 1 (Homo sapiens) (Q00613 whole entry, looked up): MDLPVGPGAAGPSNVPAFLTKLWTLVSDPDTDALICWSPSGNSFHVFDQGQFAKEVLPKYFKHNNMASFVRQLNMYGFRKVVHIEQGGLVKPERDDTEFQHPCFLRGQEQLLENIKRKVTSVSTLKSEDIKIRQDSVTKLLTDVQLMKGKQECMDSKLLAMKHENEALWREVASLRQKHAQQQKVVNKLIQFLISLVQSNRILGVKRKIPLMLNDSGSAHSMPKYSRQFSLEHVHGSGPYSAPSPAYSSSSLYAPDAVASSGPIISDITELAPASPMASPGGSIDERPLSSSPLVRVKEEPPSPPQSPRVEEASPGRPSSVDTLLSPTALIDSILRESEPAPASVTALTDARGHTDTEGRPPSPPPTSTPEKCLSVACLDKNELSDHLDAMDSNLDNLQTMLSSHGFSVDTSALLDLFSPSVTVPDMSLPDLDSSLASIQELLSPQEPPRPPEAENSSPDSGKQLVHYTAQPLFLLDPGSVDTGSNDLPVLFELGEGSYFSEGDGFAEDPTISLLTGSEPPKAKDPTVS
Chain of Hypoxia-inducible factor 1-alpha (Homo sapiens) (Q16665 whole entry, looked up): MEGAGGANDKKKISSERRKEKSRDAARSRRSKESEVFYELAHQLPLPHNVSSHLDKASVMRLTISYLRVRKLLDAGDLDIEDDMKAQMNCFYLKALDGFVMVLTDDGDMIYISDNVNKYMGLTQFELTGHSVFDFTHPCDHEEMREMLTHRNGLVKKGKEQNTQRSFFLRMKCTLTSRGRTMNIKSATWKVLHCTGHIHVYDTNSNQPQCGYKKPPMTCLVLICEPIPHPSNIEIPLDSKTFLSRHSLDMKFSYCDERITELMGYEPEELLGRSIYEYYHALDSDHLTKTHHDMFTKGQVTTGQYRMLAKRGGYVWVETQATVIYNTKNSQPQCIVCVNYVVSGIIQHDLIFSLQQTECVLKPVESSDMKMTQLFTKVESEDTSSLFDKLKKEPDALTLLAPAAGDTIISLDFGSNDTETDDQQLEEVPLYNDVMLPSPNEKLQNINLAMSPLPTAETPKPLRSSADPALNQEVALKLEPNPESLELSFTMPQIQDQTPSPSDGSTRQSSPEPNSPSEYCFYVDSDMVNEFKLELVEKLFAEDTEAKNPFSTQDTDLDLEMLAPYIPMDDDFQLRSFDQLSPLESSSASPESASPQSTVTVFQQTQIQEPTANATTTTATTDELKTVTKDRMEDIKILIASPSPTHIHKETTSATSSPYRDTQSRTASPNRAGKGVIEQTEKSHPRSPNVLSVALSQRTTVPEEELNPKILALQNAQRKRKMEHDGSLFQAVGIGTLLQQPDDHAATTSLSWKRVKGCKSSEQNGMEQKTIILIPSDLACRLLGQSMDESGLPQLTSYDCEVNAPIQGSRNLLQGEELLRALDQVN

`Cc1ccccc1C=O`: the molecule was called inactive in assay [1], in assay [2], in assay [3], in assay [4], in assay [5] and in assay [6]. The molecule was called inactive in assay [7] and in assay [8].
As to `O=C[C@@H](O)[C@H](O)[C@H](O)CO`, the molecule was called inactive in assay [1], in assay [2], in assay [3], in assay [4], in assay [5] and in assay [6]. Also, in assay [7], the result was inactive.
`Cc1ccc(S)cc1`: the AC50 in assay [1] is 35.3 µM (active); in assay [5] it was 100 µM (active); in assay [6] it was 161 µM (active). Further, the call in assay [2], in assay [3], in assay [4], in assay [7] and in assay [8] was inactive.
Consider `CC1(CO)CN(c2ccccc2)NC1=O` (stereo not given), for which the result in assay [1], in assay [2], in assay [3], in assay [4], in assay [5] and in assay [6] was inactive. Moreover, the molecule was classed as inactive in assay [7] and in assay [8].
On to `NC(=O)NC1NC(=O)NC1=O` (stereo not given), for which the molecule was called inactive in assay [1], in assay [2], in assay [3], in assay [4], in assay [5] and in assay [6]. In addition, the outcome in assay [8] was inactive.
As to `CO[Si](CCCn1c(=O)n(CCC[Si](OC)(OC)OC)c(=O)n(CCC[Si](OC)(OC)OC)c1=O)(OC)OC`, the result in assay [1], in assay [2], in assay [3], in assay [4], in assay [5] and in assay [6] was inactive. Besides, in assay [7], the molecule was called inactive.
For the molecule `CC(=O)c1c(C)cc(C(C)(C)C)cc1C`, the result in assay [1], in assay [2], in assay [3], in assay [4], in assay [5] and in assay [6] was inactive. For the same molecule, the outcome in assay [7] and in assay [8] was inactive.
Consider `CCCCC(CC)COCCC#N` (stereo not given), for which the result in assay [1], in assay [2], in assay [3], in assay [4], in assay [5] and in assay [6] was inactive. For the same molecule, the molecule was called inactive in assay [7] and in assay [8].
As to `OCCOCCOCCOCCO`, the molecule was classed as inactive in assay [1], in assay [2], in assay [3], in assay [4], in assay [5] and in assay [7].
On to `CCC(=O)OCCC(C)CCC=C(C)C` (stereo not given), for which the result in assay [1], in assay [2], in assay [3], in assay [4], in assay [5] and in assay [6] was inactive. The outcome in assay [7] and in assay [8] was inactive.
As for `OC1OC[C@@H](O)[C@H](O)[C@H]1O` (stereo not given in full), the call in assay [1], in assay [2], in assay [3], in assay [4], in assay [5] and in assay [7] was inactive. Besides, the result in assay [8] was inactive.
Take `COc1ccc(NC(=O)CC(C)=O)cc1`: the result in assay [1], in assay [2], in assay [3], in assay [4], in assay [5] and in assay [6] was inactive. Also, the molecule was classed as inactive in assay [7].
For the molecule `Fc1c(F)c(F)c(Br)c(F)c1F`, the result in assay [1], in assay [2], in assay [3], in assay [4], in assay [5] and in assay [6] was inactive. Also, the call in assay [7] was inactive.
Regarding `CCCCCCCCC=O`, the molecule was called inactive in assay [1], in assay [2], in assay [3], in assay [4], in assay [5] and in assay [6]. Moreover, the call in assay [7] and in assay [8] was inactive.
Take `Cc1ccc(C=O)s1`: the molecule was classed as inactive in assay [1], in assay [2], in assay [3], in assay [4], in assay [5] and in assay [6]. The result in assay [7] and in assay [8] was inactive.
On to `O=C[C@H](O)[C@H](O)[C@H](O)CO`, for which the outcome in assay [1], in assay [2], in assay [3], in assay [4], in assay [5] and in assay [6] was inactive. For the same molecule, the molecule was classed as inactive in assay [7] and in assay [8].
Consider `OC[C@H]1O[C@H](O[C@]2(CCl)O[C@H](CCl)[C@@H](O)[C@@H]2O)[C@H](O)[C@@H](O)[C@H]1Cl`, for which the result in assay [1], in assay [2], in assay [3], in assay [4], in assay [5] and in assay [6] was inactive. Also, the result in assay [7] was inactive.
`CCCCOCCOCCOCCOCCO`: the molecule was called inactive in assay [1], in assay [2], in assay [3], in assay [4], in assay [5] and in assay [6]. For the same molecule, the call in assay [7] was inactive.
With `C=C(C)C(=O)O[C@H]1C[C@@H]2CC[C@@]1(C)C2(C)C`, the result in assay [1], in assay [2], in assay [3], in assay [5], in assay [6] and in assay [7] was inactive. Moreover, the AC50 in assay [4] was 73.3 µM (active).
For `CCCCCCCCCCCCN(CCCCCCCCCCCC)CCCCCCCCCCCC`, the outcome in assay [1], in assay [2], in assay [3], in assay [4], in assay [5] and in assay [6] was inactive. Moreover, the molecule was called inactive in assay [7] and in assay [8].
In the case of `CC1(C)C(=O)N(Br)C(=O)N1Cl`, the call in assay [1], in assay [2], in assay [3], in assay [4], in assay [5] and in assay [6] was inactive. In assay [8], the result was inactive.
With `CCCCCCCCCCCCCCCC(=O)OC[C@H](O)[C@H]1OC(=O)C(O)=C1O`, the result in assay [1], in assay [2], in assay [3], in assay [5] and in assay [7] was inactive. For the same molecule, the AC50 in assay [4] was 131 µM (active); in assay [6], 24.1 µM (active); in assay [8] it was 71.7 µM (active).
As for `O=S(=O)(O)NC1CCCCC1`, the call in assay [1], in assay [2], in assay [3], in assay [4], in assay [5] and in assay [7] was inactive. Further, in assay [8], the outcome was inactive.
On to `CCCCCCOC(=O)CCCCC`, for which the call in assay [1], in assay [2], in assay [3], in assay [4], in assay [5] and in assay [6] was inactive. Besides, the result in assay [7] was inactive.
For the molecule `NCCNCCN`, the molecule was classed as inactive in assay [1], in assay [2], in assay [3], in assay [4], in assay [5] and in assay [6]. Besides, the molecule was called inactive in assay [7] and in assay [8].
`Nc1nc2ccc([N+](=O)[O-])cc2s1`: in assay [1], the AC50 is 77.4 µM (active). For the same molecule, the molecule was called inactive in assay [2], in assay [3], in assay [4], in assay [5], in assay [6] and in assay [8].
For the molecule `C=C(C)C(=O)Nc1ccc(Cl)c(Cl)c1`, the molecule was called inactive in assay [1], in assay [2], in assay [3], in assay [5] and in assay [6]. Besides, the figures for the AC50 in assay [7] and in assay [8] were 18.9 µM (active) and 27.8 µM (active), respectively.
Consider `O=C1C(c2[nH]c3ccc(S(=O)(=O)O)cc3c2O)=Nc2ccc(S(=O)(=O)O)cc21`, for which the result in assay [1], in assay [2], in assay [5], in assay [6] and in assay [7] was inactive.
For `CC[Si](OC(C)=O)(OC(C)=O)OC(C)=O`, the molecule was classed as inactive in assay [1], in assay [2], in assay [3], in assay [5] and in assay [6].

For orientation: AC50 means the concentration giving half of the maximal activity seen.
